An excerpt weighted towards active compounds, which were near 7.3% of everything screened.
Gal4-VP16 FLuc – counter-screen for ROR gamma inhibitors: Gal4-VP16 reporter; Drosophila S2 Gal4-VP16 UAS-luciferase, luminescence, 20 h; Potency, µM (top dose mostly 53.6 µM), for inactives: at the top dose activity, negative = inhibition, actives largely listed as inhibitors; 3.5% of 310,000 active; AID 2546;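 further: Gal4-VP16 expression switched on by copper sulfate through the metallothionein promoter; nearly all actives have a fitted effect of over 50% in size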
RORg inh – ROR gamma (mouse) transcription inhibition; 5.4% of 310,000 active; Potency, µM (doses to about 53.6 µM), without a hit: top-dose activity change, negative = inhibition, most hits filed as inhibitors; Drosophila S2 Gal4-RORgamma UAS-luciferase reporter, 20 h; AID 2551; P51450; further: nearly all actives have a fitted effect of over 60% in size
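A Gal4/UAS one-hybrid system in insect cells: metallothionein-promoter Gal4–ROR gamma fusion plus Photinus luciferase reporter. Copper sulfate 700 uM final, 20 hr ambient incubation, luminescent detection after 10 min with reagent.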
Tau FP inhib – tau fibrillization inhibition (FP) | P10636 | K18 P301L tau heparin fibrillization, Alexa594 FP, 6 h | Potency, µM (top dose mostly 57.7 µM), inactives show at the highest dose activity, negative = inhibition, hits mostly inhibitors | 0.39% of 280,000 active; further: nearly all actives have a fitted effect of over 55% in size
Target sequence (P10636 561-689 P618L limits assumed): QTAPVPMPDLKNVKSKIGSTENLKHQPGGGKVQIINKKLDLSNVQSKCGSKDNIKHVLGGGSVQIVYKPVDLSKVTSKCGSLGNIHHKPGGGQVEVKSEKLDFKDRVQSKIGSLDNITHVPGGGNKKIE
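Compound effects on tau fibrillization are measured by Alexa 594 fluorescence polarization (ex 555, em 632 nm). K18 P301L tau is used at 15 uM with 0.24 uM labeled tracer, and 20 uM heparin induces aggregation over 6 hr at 37 C.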
Tau fibril ThT – tau fibrillization inhibition (ThT binding) | recombinant tau K18 P301L, heparin-induced fibrillization, ThT fluorescence | Potency, µM (titrated, usually from 57.4 µM), for the others: at the highest dose activity, negative = inhibition, actives largely listed as inhibitors | 2.1% of 270,000 active | AID 1460; further: nearly all actives have a fitted effect of over 55% in size
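Recombinant human tau K18 fragment […] carrying P301L, 15 uM unlabeled plus 0.24 uM Alexa 594-labeled, was fibrillized with 20 uM heparin in 100 mM sodium acetate pH 7 for 6 hr at 37 C; 30 uM ThT fluorescence read after 1 hr.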
Tau fluor cs – counter-screen for tau fibril formation inhibitors; tau K18 P301L (four-repeat tau fragment) Alexa594 fluorescence, heparin fibrillization; Potency, µM (titrated, usually from 57.7 µM), inactives show top-dose activity change, negative = decrease; 0.93% of 280,000 active; AID 1463; further: nearly all actives have a fitted effect of over 55% in size
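Human K18 P301L tau (15 uM unlabeled plus 0.24 uM Alexa 594-labeled, final) in 100 mM sodium acetate pH 7 was mixed with compound and 20 uM heparin and incubated 6 hr at 37 C.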
Starred values were filed as active, the others as inactive; ? = inconclusive; . = no result given; [ ] = another dose, or the depositor's remark. The call rests on the fitted dose curve; in most records, active means well fitted curve in the direction sought with a large enough effect; inconclusive means small, poorly fitted or top-dose-only effect, or another doubt; inactive means no such curve, though single readings can be large; an effect the other way counts as inactive or inconclusive. On the % scale 0 is the no-effect control and ±100 the full control effect; potency means the concentration at half of the fitted maximal effect.

SMILES | Gal4-VP16 FLuc | RORg inh | Tau FP inhib | Tau fibril ThT | Tau fluor cs
CC(=O)c1sc(NC(=O)CCCOc2ccc(Cl)cc2)nc1C | 2% | 34% | -5% | ? | -13%
Cc1nc(-c2ccc(NC(=O)c3ccco3)cc2)cs1 | 4.5µM* | 3.5µM* | . | . | .
COC(=O)NC(c1ccccc1)C(C(=O)OC)C(=O)OC (centres undefined) | 8%[10 µM] | 5%[10 µM] | -17%[11.6 µM] | -8%[11.5 µM] | -12%[11.6 µM]
N#Cc1c(NC(=O)CCC(=O)O)sc2c1CCCC2 | 11% | 17% | 3% | 0% | 1%
CCOC(=O)c1[nH]nc(-c2cc(CC)c(O)cc2O)c1-c1cscn1 | 13µM* | ? | 1% | 4% | 4%
CCOc1cc(C2C(C(=O)OC)=C(C)NC3=C2C(=O)c2ccccc23)ccc1OC (centres undefined) | . | . | 5% | ? | ?
COC(=O)N/N=C\c1cc(Br)ccc1OCc1ccccc1 | 7% | ? | -1% | -9% | -18%
CC1(C)NC(=O)N(CCCCOc2ccccc2[N+](=O)[O-])C1=O | 4% | 5% | -1% | 15% | 10%
CC1CC2C3CCC4=CC(=O)C=C[C@]4(C)[C@@]3(Cl)C(O)C[C@]2(C)C1(OC(=O)c1ccco1)C(=O)CCl (some centres undefined) | 2% | 16µM* | -3% | 2% | -21%
CCCC(=O)Nc1nc2c(ncn2[C@@H]2O[C@H]3COP(=O)(O)O[C@@H]3[C@@H]2OC(=O)CCC)c(=O)[nH]1 | -2% | 2% | 1% | -5% | -5%
COc1ccc(CNC(=O)c2cccc(NC(=O)N3CCSc4ncccc43)c2)cc1 | . | . | -5% | -9% | -16%
CCOC(=O)c1c(NC(=O)c2ccnn2C)sc(C)c1C | -13% | 9% | 5% | -1% | 3%
CCOc1ccc(-n2c(-c3ccco3)n[nH]c2=S)cc1 | ? | 2.8µM* | -8% | -12% | -16%
O=C(NNC(=S)Nc1ccc(F)cc1)c1ccccc1OC(F)F | 1% | 2.8µM* | 6% | -13% | -4%
COc1ccc2oc(=O)c(/C(C)=N/Nc3ccccc3)cc2c1 | -1% | -15% | -11% | 18µM* | ?
CC(=O)Nc1ccc(S(=O)(=O)N2CCC(c3nnc(-c4ccc(C)cc4)o3)CC2)cc1 | ? | 14µM* | -9% | -10% | ?
Cc1ccc(C(=O)NCc2ccco2)cc1 | -2% | 43% | . | . | .
CCNc1nc(SC(C)C(=O)OC)nc(N(C)C)n1 (centres undefined) | 3% | 34% | -4% | -6% | -8%
COc1cccc2[nH]c3ccccc3c(=O)c12 | ? | 0%[1.91 µM] | . | . | .
O=C(CCCSc1nc2ccccc2[nH]1)N1CCN(c2ccc([N+](=O)[O-])cc2)CC1 | 6% | 16% | -6% | 0.79µM* | -19%
CC(=O)c1ccc(S(=O)(=O)Nc2ccc(-c3cn4c(C)csc4n3)cc2)cc1 | . | . | 5% | ? | ?
COc1ccc(OC)c(NC(=S)NC(=O)c2ccc(Br)o2)c1 | ? | 4µM* | . | . | .
CN1CCN(S(=O)(=O)c2ccc(NS(=O)(=O)c3ccccc3)cc2)CC1 | 3% | 14% | . | . | .
CC(C)(C)OC(=O)[C@H](Cc1ccccc1)NC(=O)c1[nH]cnc1C(=O)Nc1cccc(Cl)c1 | 4µM* | 4.5µM* | 22µM* | 16% | ?
COc1cccc(-c2nccc(NCc3ccccc3OC)n2)c1 | -1% | ? | . | . | .
SMILES | Gal4-VP16 FLuc | RORg inh | Tau FP inhib | Tau fibril ThT | Tau fluor cs
Cn1c(=O)c(C(=O)NCc2ccccc2Cl)c(O)c2ccccc21 | -8% | -11%[1.91 µM] | . | . | .
COc1cc(OC)c(NC(=S)NCc2ccc(F)cc2)cc1Cl | -27% | ? | 6% | -12% | ?
Cc1ccccc1Nc1c(-c2ccccn2)nc2ccccn12 | -3% | 31% | 3% | -18% | -29%
COc1ccc(NC(=O)C(=O)NCC(c2ccc3c(c2)OCO3)N2CCN(C)CC2)cc1 (centres undefined) | . | . | 3% | 0% | 0%
O=C(N/N=C/c1ccc(Br)s1)c1ccco1 | 10µM* | 6.3µM* | 5% | -13% | -18%
C/C(Cn1nnc([N+](=O)[O-])n1)=N\NC(=O)c1ccccc1 | ? | 10µM* | -2% | -6% | -3%
COCCCNC(=O)c1cccn2c(=O)c3cc4ccccc4cc3nc12 | 7% | -31% | -6% | 14µM* | -11%
S=c1[nH]c2cc(Cl)ccc2s1 | ? | 13µM* | -2% | -9% | -4%
O=C(O)c1ccccc1Nc1cc(Cl)cc(Cl)c1 | -15% | 40% | . | . | .
N#Cc1ccc(N/N=C/c2cn(-c3ccccc3)nc2-c2ccccc2)c([N+](=O)[O-])c1 | -8% | 11%[10 µM] | 1% | 8% | 0%

Screens: PubChem BioAssay, National Center for Advancing Translational Sciences (NCATS)
